# Screens from PubChem BioAssay.
# Only some compounds are listed: those with a hit (about 1.2% of all), similar ones and a draw of the others.
# hERG WT inh = inhibitors of human wildtype KCNH2 potassium channel; Q12809; U2OS, BacMam KCNH2, thallium flux FluxOr; stronger effect = lower value; activity change, % at 1.84 µM; 0.37% of 340,000 active;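 active = maximum activity change below -70%; inconclusive = maximum activity change between -70% and -50%; inactive = maximum activity change above -50%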; note: % is set by controls: 0 for no effect and ±100 for the full control effect
# Target sequence (Q12809 whole entry, looked up): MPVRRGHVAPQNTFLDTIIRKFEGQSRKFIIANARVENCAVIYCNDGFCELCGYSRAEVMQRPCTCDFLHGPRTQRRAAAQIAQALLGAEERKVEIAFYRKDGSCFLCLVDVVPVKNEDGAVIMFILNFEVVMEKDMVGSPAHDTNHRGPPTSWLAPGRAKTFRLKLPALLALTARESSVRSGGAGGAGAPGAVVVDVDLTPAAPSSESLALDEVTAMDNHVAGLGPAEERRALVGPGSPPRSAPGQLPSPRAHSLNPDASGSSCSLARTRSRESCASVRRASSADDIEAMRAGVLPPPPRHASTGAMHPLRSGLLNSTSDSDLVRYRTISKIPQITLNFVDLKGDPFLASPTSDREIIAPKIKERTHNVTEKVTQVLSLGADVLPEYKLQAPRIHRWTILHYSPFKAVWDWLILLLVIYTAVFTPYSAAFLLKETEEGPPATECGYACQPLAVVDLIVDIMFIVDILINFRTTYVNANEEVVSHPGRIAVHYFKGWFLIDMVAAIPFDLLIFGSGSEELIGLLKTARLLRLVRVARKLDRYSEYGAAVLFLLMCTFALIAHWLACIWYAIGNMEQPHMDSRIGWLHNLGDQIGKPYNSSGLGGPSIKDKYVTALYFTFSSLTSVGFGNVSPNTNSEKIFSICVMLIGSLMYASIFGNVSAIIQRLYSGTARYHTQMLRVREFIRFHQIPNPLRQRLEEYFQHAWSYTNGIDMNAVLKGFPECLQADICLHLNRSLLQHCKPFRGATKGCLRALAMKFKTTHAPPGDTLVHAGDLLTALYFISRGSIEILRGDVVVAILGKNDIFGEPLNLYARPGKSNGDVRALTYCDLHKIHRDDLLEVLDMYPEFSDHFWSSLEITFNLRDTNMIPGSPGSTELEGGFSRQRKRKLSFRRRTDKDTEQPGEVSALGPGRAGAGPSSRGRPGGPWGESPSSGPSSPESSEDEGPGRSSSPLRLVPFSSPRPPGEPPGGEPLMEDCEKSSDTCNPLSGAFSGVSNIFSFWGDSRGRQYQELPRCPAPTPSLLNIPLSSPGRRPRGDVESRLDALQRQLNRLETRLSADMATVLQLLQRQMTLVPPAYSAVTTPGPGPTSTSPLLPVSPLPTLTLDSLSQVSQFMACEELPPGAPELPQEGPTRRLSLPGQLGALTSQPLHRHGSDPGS
#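 U2OS cells were transduced with wild-type KCNH2 virus (2.03 x 10^8 / mL) for 4 h at room temperature, then cultured overnight at 37 C. Thallium flux was read with FluxOr dye. Rate constants were normalized to DMSO controls.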
# TRPV1 agonist = human TRPV1 agonism | TRPV1-expressing cells, Fluo-8 calcium influx, agonist mode | activation, % at 8.33 µM | 0.19% of 320,000 active; in the data active = activation above about 80%; inconclusive = between about 30% and that limit; note: 0% is about no effect
#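 Cells expressing TRPV1 were dye-loaded with Fluo-8 and read kinetically: 10 s baseline, 3 min after compound (agonist portion), then 2 min after EC20 capsaicin (allosteric enhancer portion). Calcium-bound dye fluorescence at 480/520 nm.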
# TRPV1 PAM = potentiators of human vanilloid receptor 1 (TRPV1); AID 540277; Q8NER1; potentiation, % at 8.33 µM; 0.02% of 320,000 active; TRPV1-expressing cells, Fluo-8 calcium influx, capsaicin EC20 potentiation; in the data active = potentiation above about 80%; inconclusive = between about 30% and that limit; note: 0% is about no effect
#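 TRPV1-expressing cells were cultured overnight at 35.5C and loaded with Fluo-8 calcium dye for 40 to 90 min at room temperature. After a 10 s baseline, compound was added and calcium influx was read kinetically for 3 min (ex 480/em 520 nm).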
# KCNH2 3.1 block = KCNH2 3.1 (human) potassium channel inhibition; 0.95% of 340,000 active; U2OS KCNH2 3.1, thallium flux FluxOr; stronger effect = lower value; activity change, % (tested at about 1.8 µM);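 active = maximum activity change below -70%; inconclusive = maximum activity change from -70% to -50%; inactive = maximum activity change above -50%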;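 note: thallium influx rate constant from kinetic fluorescence after stimulation buffer; % is set by controls: 0 for no effect and ±100 for the full control effect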
#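 Normalized rate constant (relative to positive and negative DMSO controls) derived from a 2 min kinetic fluorescence read after stimulation; U2OS cells expressing the 3.1 isoform via virus at 1.77 x 10^8 /mL.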
# The depositor's hits bear a star; ? = inconclusive; . = no result shown.
SMILES,hERG WT inh,TRPV1 agonist,TRPV1 PAM,KCNH2 3.1 block
Cc1ccc(/C=C/C(=O)NCCCN2CCN(CCCNC(=O)/C=C/c3ccc(C)o3)CC2)o1,-1.6,-0.8,0.2,-76.4*
COc1ccc(C)cc1NC(=O)CCN1CCN(C/C=C/c2ccccc2)CC1,?,5.9,-7.6,-99.1*
Cn1cc(CN2CCC(n3nccc3NC(=O)c3ccccc3Cl)CC2)cn1,25.3,-1.8,-10.4,-18.4
O=C(Nc1ccc(CN2CCCCC2)cc1)Nc1ccc(Br)cc1Cl,?,-1.2,2.1,-109.8*
COC1OCC(O)C(NC(=O)N(C)N=O)C1O (stereo unspecified),0.9,.,.,0.0
O=c1c2ccccc2ncn1Cc1ccc(Cl)cc1,1.8,-0.1,3.0,-98.3*
COc1cccc(-c2nnc(NC(=O)C3CCCCC3)o2)c1,-20.4,0.0,1.7,-84.2*
CCN(CC)c1ccc2cc(-c3nc4ccccc4n3C)c(=O)oc2c1,-1.5,.,.,-11.8
O=C(COC(=O)c1cc(S(=O)(=O)N2CCOCC2)ccc1O)Nc1cc(S(=O)(=O)N2CCCC2)ccc1Cl,-146.5*,-4.1,?,-193.9*
COc1ccc(NC(=O)CN2CCN(CC(=O)Nc3ccc4c(c3)OCO4)CC2)cc1,-78.8*,1.4,3.1,.
OCCC1CN(Cc2ccc(F)cc2)CCN1CCCc1ccccc1 (stereo unspecified),39.8,1.9,5.2,?
COc1ccc(CCN(C)CC(O)COC(c2ccc(F)cc2)c2ccc(F)cc2)cc1OC (stereo unspecified),-144.0*,3.1,-3.8,-112.1*
C[N+](C)(C)CCC(=O)N1C/C(=C/c2ccccc2)C(=O)/C(=C\c2ccccc2)C1,-4.8,.,.,.
CC(C(=O)Nc1ccc([N+](=O)[O-])cc1)N1CCN(C/C=C/c2ccccc2)CC1 (stereo unspecified),-194.4*,18.4,-38.7,15.8
CC(C)N1C(=O)S/C(=C/c2ccc(Sc3nc4ccccc4[nH]3)o2)C1=O,-129.6*,?,-0.4,2.6
Cc1sc2ncnc(NCC(c3ccco3)N(C)C)c2c1C (stereo unspecified),10.3,86.0*,-9.1,0.5
CCc1cccc(OCCOC(=O)CNS(=O)(=O)c2ccc(NC(C)=O)cc2)c1,-17.0,-3.7,12.8,5.4
CC(=NNc1ccccc1)C(C)=NNc1ccccc1,43.0,.,.,-71.0*
c1ccc(Nc2c3c(nc4ccccc24)CCC3)cc1,9.4,?,-22.8,-6.6
O=C(C1CCCN(c2ncnc3c2nc2n3CCCCC2)C1)N1CCN(c2cccc(Cl)c2)CC1 (stereo unspecified),13.6,18.8,-5.1,-139.2*
CN(C)S(=O)(=O)Nc1ccccc1F,-6.4,-2.3,-0.3,-80.0*
COc1cc(OC)c(NC(=S)NCc2ccc(F)cc2)cc1Cl,-27.8,-3.1,1.7,-106.5*
Nc1ccn(C2OC(COC(=O)C34CC5CC(CC(C5)C3)C4)C(O)C2O)c(=O)n1 (stereo unspecified),-3.9,.,.,-7.9
O=C(NCc1ccccc1OC(F)(F)F)C1CCC(=O)N(CCc2ccccn2)C1 (stereo unspecified),6.0,.,.,-10.1
Cc1sc2ncnc(N3CCN(CCOc4ccc(Cl)cc4)CC3)c2c1C,-21.1,4.9,4.6,-79.0*
SMILES,hERG WT inh,TRPV1 agonist,TRPV1 PAM,KCNH2 3.1 block
COc1ccc(C(=O)CN2C3=NCCCN3c3ccccc32)cc1OC,4.5,0.8,3.7,-41.9
CC1CCCCN1S(=O)(=O)c1ccc(N(C(=O)c2cnccn2)C(C(=O)NC2CCCC2)c2cccs2)cc1 (stereo unspecified),13.4,3.5,1.1,1.9
O=C(NN1C(=O)C2C3C=CC(C3)C2C1=O)c1cccc(Cl)c1 (stereo unspecified),-78.0*,-1.4,1.9,-15.5
O=c1[nH]cc(CN2CCOCC2)c(=O)[nH]1,-2.3,.,.,-81.8*
COc1ccc(Nc2nc(N)nc(CN3CCC(Cc4ccccc4)CC3)n2)cc1,-40.6,2.2,0.8,-116.0*
CN(C)Cc1c(C(=O)N/N=C/c2ccc(OCc3c(F)cccc3Cl)cc2)nnn1-c1nonc1N,-29.1,3.1,10.7,-85.7*
O=C(NC1CCCCC1)c1cc(N2C(=O)CCC2=O)ccc1Cl,0.7,2.1,4.1,-11.9
COc1ccc(CCN(C)Cc2ccc(OCc3ccccc3)c(OC)c2)cc1OC,14.0,1.7,5.7,-79.5*
COc1ccc(C)cc1N(CC(=O)NC1CCCC1)C(=O)Cn1nnc(-c2ccc(C)o2)n1,1.5,6.6,-2.2,-101.0*
CC1=CC(C)(C)NC(=S)N1c1ccccc1C,-7.7,10.8,3.2,-4.1
COc1ccc(C(=O)NCC(=O)N/N=C/c2cccc(OC(=O)c3ccco3)c2)cc1OC,-74.6*,8.0,-10.1,-3.1
Cc1nn(CCC#N)c(NC(=O)c2ccccc2)c1P(=O)(Nc1ccc(Br)cc1)N1CCOCC1 (stereo unspecified),0.9,9.1,-16.4,-4.3
Clc1cccc(Cl)c1Cn1nnc(N2CCCC2)n1,-138.1*,3.0,?,-0.8
OCCC1CN(Cc2cccn2-c2cccnc2)CCN1C1CCCC1 (stereo unspecified),3.0,3.0,-4.0,-2.7
CCn1c(=O)c(C(=O)CN(C)Cc2ccc(F)cc2)c(N)n(Cc2ccccc2)c1=O,-10.1,-0.2,0.5,-84.3*
O=C(NCC(c1ccco1)N1CCCC1)c1cn(-c2ccccc2)nc1-c1ccc(F)cc1 (stereo unspecified),30.5,19.2,-6.9,0.7
C[C@H](NC(=O)N1CCn2c1nc1ccccc12)C(=O)NC1CC1,-1.3,-5.8,-31.3,-135.7*
O=C(N/N=C/c1ccc(Cl)cc1)c1n[nH]c2c1CCCC2,-6.1,?,-16.1,-4.6
COCCNc1nc(SCC(=O)N2CCN(c3ccccc3OC)CC2)nc2ccccc12,2.1,5.4,8.5,-120.2*
Cn1nnnc1SCC(=O)NC1CCCc2ccccc21 (stereo unspecified),11.7,-3.9,-10.0,-34.0
Cc1ccc(S(=O)(=O)Nc2cc(Br)cc3cccnc23)cc1,.,7.9,-0.7,.
COc1ccc(S(=O)(=O)N2CCN(CC(=O)Nc3ccccc3OC)CC2)cc1,1.0,10.4,?,-36.1
COc1ccc(/C=N/NC(=O)c2ccncc2)cc1CN1CCOCC1,18.7,0.1,-24.1,2.5
CN(c1ccccc1C(=O)Nc1ccc2ccccc2c1)S(C)(=O)=O,-0.8,.,.,-4.1
CCCCc1ccc(/C(C)=N/Nc2cc(N3CCOCC3)nc(C)n2)cc1,8.3,-2.3,13.0,-81.6*
CCN1CCN(C(=O)c2cc(COc3ccc(F)c(F)c3)on2)[C@@H](C)C1=O,2.6,.,.,1.3
COc1ccc2nc(NC(=O)C3CCN(S(=O)(=O)c4cccs4)CC3)sc2c1,41.8,-1.3,7.6,-13.6
CC1=C(C#N)C(NC(=O)c2ccccc2Cl)(C(F)(F)F)C(=O)N1 (stereo unspecified),5.4,-5.0,9.5,-16.2
COc1cc(NC(=O)CCN2CCN(C/C=C/c3ccccc3)CC2)cc(OC)c1,27.8,1.6,19.3,-37.9
CCN(CC(=O)Nc1ccccc1C(F)(F)F)C(=O)c1ccc(NC(=O)c2cccs2)cc1,24.7,.,.,5.9
